In assay [1] the target is Myc proto-oncogene protein (Homo sapiens) (UniProt P01106). As to the kind of experiment: ATG_Myc_CIS: Attagene CIS-FACTORIAL HepG2 Assay for human Myelocytomatosis (Myc) Proto-Oncogene Transcription Factor (AID 2282990). The conditions noted are these: HepG2, Attagene cis-reporter transcription factor activity; actives raise or lower the signal. The gist of the method:
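DMSO-normalised, bidirectionally fitted reporter mRNA signal. HepG2 cells transfected with cis reporter constructs, treated 24 h; transcripts detected by RT-PCR, 6-FAM primer extension and CE.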

Assay [2] in a line: ATG_NF_kB_CIS: Attagene CIS-FACTORIAL HepG2 Assay for human Nuclear Factor Kappa B (NF-kB) (AID 2282991). The conditions noted are these: HepG2 Attagene cis-factorial NF-kB reporter mRNA; actives raise or lower the signal. The gist of the method: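 HepG2 cells transiently transfected with multiplexed cis-element reporter units measuring endogenous transcription factor activity; reporter mRNA read 24 h after dosing by RT-PCR, fluorescent labelling, HpaI digestion and capillary electrophoresis. Bidirectional fit against DMSO baseline.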

Assay [3] in a line: ATG_NRF2_ARE_CIS: Attagene CIS-FACTORIAL HepG2 Assay for human Nuclear Factor Erythroid 2 Related Factor 2 (NFR2) response to Antioxidant Response Elements (ARE) (AID 2282992). The conditions noted are these: HepG2 Attagene ARE/NRF2 reporter, transcription factor activity; actives raise or lower the signal. Put shortly:
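Using transiently transfected HepG2 cells exposed for 24 h, reporter mRNA levels were determined by RT-PCR with fluorescent primer extension and capillary electrophoresis, analysed for gain or loss of signal against DMSO.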

Assay [4] in a line: ATG_Oct_MLP_CIS: Attagene CIS-FACTORIAL HepG2 Assay for human Octamer-Binding Transcription Factor (Oct) (AID 2282993). The conditions noted are these: HepG2 Attagene cis-factorial Oct reporter, mRNA; actives raise or lower the signal. The gist of the method: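 Transient MRTU transfection of HepG2 → 24 h compound treatment → RNA isolation, reverse transcription, PCR → 6-FAM primer extension, HpaI digest → capillary electrophoresis. Activity fitted both directions against DMSO.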

The nature of assay [5]: BSK_3C_TissueFactor: BioMAP Diversity Plus: 3C Assay for Tissue Factor Biomarker Activity (AID 2282997). The conditions noted are these: BioMAP 3C HUVEC, tissue factor biomarker readout; actives raise or lower the signal. Put shortly: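 Readout: Tissue Factor ELISA. Cells: human primary umbilical vein endothelium. Time: 24 h after dosing. Analysis: bidirectional fit, DMSO baseline.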

Assay [6] can be described thus: BSK_3C_uPAR: BioMAP Diversity Plus: 3C Assay for Urokinase-type plasminogen activator receptor (uPAR) Biomarker Activity (AID 2282998). The conditions noted are these: BioMAP 3C HUVEC, uPAR biomarker ELISA; actives raise or lower the signal. The gist of the method:
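ELISA readout of uPAR on human vascular endothelium (umbilical vein primary cells), taken 24 h after chemical dosing. Increases and decreases are both fitted relative to DMSO vehicle.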
On the technique in general: ELISA stands for enzyme-linked immunosorbent assay.

Assay [7] is described as follows: BSK_3C_VCAM1: BioMAP Diversity Plus: 3C Assay for Vascular cell adhesion molecule 1 (VCAM1) Biomarker Activity (AID 2282999). The conditions noted are these: BioMAP 3C HUVEC, VCAM1 ELISA, cytokine-stimulated; actives raise or lower the signal. Put shortly:
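Vascular primary endothelium (human umbilical vein) was exposed to chemicals and assayed 24 h later. VCAM-1 levels came from ELISA, with DMSO serving as baseline for bidirectional fitting.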

Assay [8] can be described thus: BSK_4H_Eotaxin3: BioMAP Diversity Plus: 4H Assay for Eotaxin 3 Biomarker Activity (AID 2283000).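 As to outcome: CCL26 protein level quantified by ELISA in parallel with SRB cytotoxicity check.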 The conditions noted are these: primary human endothelial cells (HUVEC); actives raise or lower the signal. Put shortly:
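HUVEC, 24 h post-dose, ELISA for Eotaxin-3/CCL26. Gain or loss of signal fitted bidirectionally vs DMSO baseline.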

In assay [9] the target is human Peroxisome Proliferator-activated Receptor delta (PPARd), PPARD (gene 5467) (UniProt Q03181). As to the kind of experiment: ATG_PPARd_TRANS: Attagene TRANS-FACTORIAL HepG2 Assay for human Peroxisome Proliferator-activated Receptor delta (PPARd) (AID 2283002; active = hit-call score of the fitted dose curve at least 0.9, where 1 is the maximum). Put shortly:
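Measured quantity: GAL4-UAS reporter transcript induction in HepG2 after 24 h chemical dosing, with NR-Gal4 chimeras supplied by transient transfection. Detection by RT-PCR and capillary electrophoresis; upward fit against DMSO.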

Read-out in assay [10]: Intercellular Adhesion Molecule 1 (ICAM1), ICAM1 (gene 3383)
As to the kind of experiment: BSK_3C_ICAM1: BioMAP Diversity Plus: 3C Assay for Intercellular Adhesion Molecule 1 (ICAM1) Biomarker Activity (AID 2283003). The conditions noted are these: primary human endothelial cells (HUVEC); actives raise or lower the signal. Put shortly: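 ELISA readout of ICAM1 in human umbilical vein endothelial cells in the 3C system, taken 24 h post-dose. Gain or loss of signal versus DMSO was fitted in both directions, with SRB total-protein staining run in parallel.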

Assay [11] addresses human Retinoic Acid Receptor beta (RARb), RARB (gene 5915) (UniProt P10826). As to the kind of experiment: ATG_RARb_TRANS: Attagene TRANS-FACTORIAL HepG2 Assay for human Retinoic Acid Receptor beta (AID 2283004; active = hit-call score of the fitted dose curve at least 0.9, where 1 is the maximum). Put shortly:
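HepG2 cells transiently transfected with multiplexed GAL4-UAS reporter units expressing chimeric NR–Gal4 fusions; 24 h compound exposure. Reporter mRNA quantified by RT-PCR, 6-FAM labelling, HpaI digestion and capillary electrophoresis; gain-of-signal fitted against DMSO baseline.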

Assay [12] in a line: BSK_3C_Proliferation: Cell Proliferation Assessment in the BioMAP Diversity Plus: 3C Assay (AID 2283006).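 As to AC50: potency may reflect either rise or fall in cell number versus DMSO.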 The conditions noted are these: primary human endothelial cells (HUVEC). The gist of the method:
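Proliferation as total protein: sulforhodamine B (0.1%) stain of TCA-fixed subconfluent human umbilical vein endothelial cells, absorbance 560 nm, 48 h after dosing. Activity fitted in both directions against DMSO baseline.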

For assay [13], the target named is Peroxisome proliferator-activated receptor gamma (Homo sapiens) (UniProt P37231). As to the kind of experiment: ATG_PPARg_TRANS: Attagene TRANS-FACTORIAL HepG2 Assay for human Peroxisome Proliferator-activated Receptor-gamma (PPARg) (AID 2283007; active = hit-call score of the fitted dose curve at least 0.9, where 1 is the maximum). Put shortly: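 HepG2 cells transiently transfected with multiplexed GAL4-UAS reporter units and exogenous chimeric NR-Gal4 proteins; reporter mRNA quantified after 24 h compound exposure by RT-PCR, fluorescent labelling, HpaI digestion and capillary electrophoresis; gain-of-signal fitted versus DMSO baseline.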

The target in assay [14] is Nuclear receptor subfamily 1 group I member 2 (Homo sapiens) (UniProt O75469). As to the kind of experiment: ATG_PXR_TRANS: Attagene TRANS-FACTORIAL HepG2 Assay for human Pregnane X Receptor (PXR) (AID 2283008; active = hit-call score of the fitted dose curve at least 0.9, where 1 is the maximum). The gist of the method:
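Multiplexed TRANS reporter panel in HepG2; this component tracks PXR-Gal4-driven reporter mRNA after 24 h dosing, measured by RT-PCR with capillary electrophoresis fluorescence, fitted against DMSO.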

Assay [15] has as its target Cellular tumor antigen p53 (Homo sapiens) (UniProt P04637). As to the kind of experiment: ATG_p53_CIS: Attagene CIS-FACTORIAL HepG2 Assay for human p53 Transcription Factor (AID 2282994). The conditions noted are these: HepG2 p53 cis-element reporter, Attagene mRNA; actives raise or lower the signal. Put shortly:
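In HepG2 cells, reporter transcription units under cis-regulatory promoters were transiently introduced. Following 24 h treatment, RNA was processed to labelled, digested cDNA fragments read by capillary electrophoresis; fitting was bidirectional versus DMSO.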

The target in assay [16] is Retinoic acid receptor RXR-alpha (Homo sapiens) (UniProt P19793). As to the kind of experiment: ATG_RXRa_TRANS: Attagene TRANS-FACTORIAL HepG2 Assay for human Retinoid X Receptor alpha (RXRa) (AID 2283012; active = hit-call score of the fitted dose curve at least 0.9, where 1 is the maximum). Put shortly: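 TRANS format reporting activity of exogenous RXRa-Gal4 chimera in transiently transfected HepG2, 24 h exposure. Reporter transcripts quantified by RT-PCR with capillary electrophoresis, with gain of signal scored relative to DMSO.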

Assay [17] addresses human Peroxisome Proliferator-activated Receptor alpha (PPARa), PPARA (gene 5465) (UniProt Q07869). As to the kind of experiment: ATG_PPARa_TRANS: Attagene TRANS-FACTORIAL HepG2 Assay for human Peroxisome Proliferator-activated Receptor alpha (PPARa) (AID 2283001; active = hit-call score of the fitted dose curve at least 0.9, where 1 is the maximum). The gist of the method: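 Cells (HepG2) are transfected with multiple reporter transcription units, exposed to chemical for 24 h, then total RNA is reverse-transcribed and amplified. Labelled products are quantified by capillary electrophoresis; induction is referenced to DMSO.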

Assay [18] has as its target Retinoic acid receptor alpha (Homo sapiens) (UniProt P10276). As to the kind of experiment: ATG_RARa_TRANS: Attagene TRANS-FACTORIAL HepG2 Assay for human Retinoic Acid Receptor alpha (RARa) (AID 2283005; active = hit-call score of the fitted dose curve at least 0.9, where 1 is the maximum). Put shortly: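 HepG2 cells transiently transfected with multiple reporter units expressing chimeric RARα-GAL4 fusion, with GAL4-UAS-driven reporters. After 24 h compound exposure, reporter mRNA induction quantified by RT-PCR and capillary electrophoresis with fluorescent labeling; gain-of-signal fitted relative to DMSO control.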

Assay [19] has as its target human RAR-related Orphan Receptor gamma (RORg), RORC (gene 6097) (UniProt P51449). As to the kind of experiment: ATG_RORg_TRANS: Attagene TRANS-FACTORIAL HepG2 Assay for human RAR-related Orphan Receptor gamma (RORg) (AID 2283011; active = hit-call score of the fitted dose curve at least 0.9, where 1 is the maximum). Put shortly: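 Readout: reporter transcript induction (RT-PCR, fluorescent primer extension, capillary electrophoresis) after 24 h compound exposure of transiently transfected HepG2 cells carrying a RORg-Gal4 chimera and GAL4-UAS reporters; DMSO served as baseline, with increasing signal fitted.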

For assay [20], the target named is human RAR-related Orphan Receptor beta (RORb), RORB (gene 6096) (UniProt Q92753). As to the kind of experiment: ATG_RORb_TRANS: Attagene TRANS-FACTORIAL HepG2 Assay for human RAR-related Orphan Receptor beta (RORb) (AID 2283010; active = hit-call score of the fitted dose curve at least 0.9, where 1 is the maximum). Put shortly: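 Read-out is reporter mRNA induction, quantified by RT-PCR with fluorescent capillary electrophoresis, 24 h post-dose in transiently transfected HepG2 expressing exogenous NR-Gal4 chimera. Activity fitted upward versus DMSO.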

Results filed as inconclusive are left out. Where a structure was tested more than once in an assay, its records may differ in their call. Activity calls are given as the source filed them. The calls were made as follows, unless noted: active = hit-call score of the fitted dose curve at least 0.9, where 1 is the maximum; inactive = score below 0.9.

Sequence of Nuclear receptor subfamily 1 group I member 2 (Homo sapiens) (O75469 whole entry, looked up, the tested form may be a part): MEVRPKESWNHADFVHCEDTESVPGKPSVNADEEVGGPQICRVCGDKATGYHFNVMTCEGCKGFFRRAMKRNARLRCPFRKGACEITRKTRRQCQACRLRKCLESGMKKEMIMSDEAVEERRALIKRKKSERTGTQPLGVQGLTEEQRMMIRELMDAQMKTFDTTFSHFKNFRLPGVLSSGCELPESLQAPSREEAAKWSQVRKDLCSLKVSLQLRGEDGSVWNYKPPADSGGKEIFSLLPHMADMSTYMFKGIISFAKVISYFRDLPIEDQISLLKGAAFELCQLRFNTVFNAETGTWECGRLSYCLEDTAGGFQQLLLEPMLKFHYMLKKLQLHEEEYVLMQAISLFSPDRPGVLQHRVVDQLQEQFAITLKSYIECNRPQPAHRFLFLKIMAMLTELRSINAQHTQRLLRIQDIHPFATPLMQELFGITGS
Sequence of human Peroxisome Proliferator-activated Receptor alpha (PPARa), PPARA (gene 5465) (Q07869 whole entry, looked up): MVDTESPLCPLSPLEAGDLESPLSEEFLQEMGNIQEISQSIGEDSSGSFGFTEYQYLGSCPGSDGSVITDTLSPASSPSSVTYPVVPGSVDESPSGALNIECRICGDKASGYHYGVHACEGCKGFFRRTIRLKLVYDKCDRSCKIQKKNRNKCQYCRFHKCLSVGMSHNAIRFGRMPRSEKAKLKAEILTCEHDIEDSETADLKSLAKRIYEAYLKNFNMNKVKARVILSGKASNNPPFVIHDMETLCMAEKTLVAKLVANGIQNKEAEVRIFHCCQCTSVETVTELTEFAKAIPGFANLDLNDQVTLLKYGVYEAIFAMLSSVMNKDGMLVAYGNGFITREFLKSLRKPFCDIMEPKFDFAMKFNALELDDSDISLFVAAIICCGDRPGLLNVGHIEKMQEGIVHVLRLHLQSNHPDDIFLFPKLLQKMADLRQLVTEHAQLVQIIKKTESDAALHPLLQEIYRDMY
Sequence of human Retinoic Acid Receptor beta (RARb), RARB (gene 5915) (P10826 whole entry, looked up, the tested form may be a part): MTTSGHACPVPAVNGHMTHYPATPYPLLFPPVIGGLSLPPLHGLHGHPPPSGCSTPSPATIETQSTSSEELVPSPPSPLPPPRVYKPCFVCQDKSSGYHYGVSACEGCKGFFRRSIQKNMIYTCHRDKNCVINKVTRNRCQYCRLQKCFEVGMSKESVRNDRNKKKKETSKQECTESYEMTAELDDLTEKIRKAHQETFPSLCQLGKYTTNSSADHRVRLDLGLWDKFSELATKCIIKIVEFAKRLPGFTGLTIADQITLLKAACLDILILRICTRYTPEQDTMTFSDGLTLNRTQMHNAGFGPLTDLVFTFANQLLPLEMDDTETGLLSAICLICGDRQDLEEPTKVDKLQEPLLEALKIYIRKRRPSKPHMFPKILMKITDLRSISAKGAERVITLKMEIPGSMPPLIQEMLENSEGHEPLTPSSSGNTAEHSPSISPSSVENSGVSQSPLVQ
Sequence of Cellular tumor antigen p53 (Homo sapiens) (P04637 whole entry, looked up, the tested form may be a part): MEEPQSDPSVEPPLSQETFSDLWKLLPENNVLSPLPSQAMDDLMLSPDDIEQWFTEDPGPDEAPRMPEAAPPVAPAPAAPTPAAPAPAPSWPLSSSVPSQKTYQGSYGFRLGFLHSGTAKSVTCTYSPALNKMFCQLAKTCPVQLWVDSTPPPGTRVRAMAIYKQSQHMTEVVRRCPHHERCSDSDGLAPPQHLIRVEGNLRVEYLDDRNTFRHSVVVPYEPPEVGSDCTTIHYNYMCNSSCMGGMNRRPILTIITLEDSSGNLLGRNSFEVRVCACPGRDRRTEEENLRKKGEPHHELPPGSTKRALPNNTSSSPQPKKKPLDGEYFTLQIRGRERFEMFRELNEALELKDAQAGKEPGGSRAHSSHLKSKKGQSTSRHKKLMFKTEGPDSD
Sequence of Peroxisome proliferator-activated receptor gamma (Homo sapiens) (P37231 whole entry, looked up, the tested form may be a part): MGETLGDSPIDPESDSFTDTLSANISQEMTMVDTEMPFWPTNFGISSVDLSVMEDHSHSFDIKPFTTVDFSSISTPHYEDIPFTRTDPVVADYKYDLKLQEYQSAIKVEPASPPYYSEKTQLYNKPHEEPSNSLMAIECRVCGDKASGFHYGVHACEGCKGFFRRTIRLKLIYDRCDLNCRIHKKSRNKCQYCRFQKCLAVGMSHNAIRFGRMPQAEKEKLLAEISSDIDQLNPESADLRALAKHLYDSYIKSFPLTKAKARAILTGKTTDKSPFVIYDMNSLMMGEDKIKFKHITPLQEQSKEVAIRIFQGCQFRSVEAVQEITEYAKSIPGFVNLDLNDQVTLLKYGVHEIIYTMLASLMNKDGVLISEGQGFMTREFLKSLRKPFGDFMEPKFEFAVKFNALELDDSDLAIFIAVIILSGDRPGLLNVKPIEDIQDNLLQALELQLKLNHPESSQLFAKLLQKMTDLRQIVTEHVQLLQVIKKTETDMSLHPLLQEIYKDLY
Sequence of Retinoic acid receptor RXR-alpha (Homo sapiens) (P19793 whole entry, looked up, the tested form may be a part): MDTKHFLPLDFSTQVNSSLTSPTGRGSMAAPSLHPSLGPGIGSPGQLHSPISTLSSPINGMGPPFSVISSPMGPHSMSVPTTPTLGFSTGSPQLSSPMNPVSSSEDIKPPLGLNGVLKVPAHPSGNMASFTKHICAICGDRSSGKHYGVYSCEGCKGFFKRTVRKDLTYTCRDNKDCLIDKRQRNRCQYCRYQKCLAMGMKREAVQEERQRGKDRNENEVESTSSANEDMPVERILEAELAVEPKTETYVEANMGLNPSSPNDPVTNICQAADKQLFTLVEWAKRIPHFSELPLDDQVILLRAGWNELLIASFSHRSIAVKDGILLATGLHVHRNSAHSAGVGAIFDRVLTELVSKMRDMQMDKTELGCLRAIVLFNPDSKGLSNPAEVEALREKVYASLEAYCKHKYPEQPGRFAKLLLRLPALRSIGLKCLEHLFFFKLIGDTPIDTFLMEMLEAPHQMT
Sequence of Retinoic acid receptor alpha (Homo sapiens) (P10276 whole entry, looked up, the tested form may be a part): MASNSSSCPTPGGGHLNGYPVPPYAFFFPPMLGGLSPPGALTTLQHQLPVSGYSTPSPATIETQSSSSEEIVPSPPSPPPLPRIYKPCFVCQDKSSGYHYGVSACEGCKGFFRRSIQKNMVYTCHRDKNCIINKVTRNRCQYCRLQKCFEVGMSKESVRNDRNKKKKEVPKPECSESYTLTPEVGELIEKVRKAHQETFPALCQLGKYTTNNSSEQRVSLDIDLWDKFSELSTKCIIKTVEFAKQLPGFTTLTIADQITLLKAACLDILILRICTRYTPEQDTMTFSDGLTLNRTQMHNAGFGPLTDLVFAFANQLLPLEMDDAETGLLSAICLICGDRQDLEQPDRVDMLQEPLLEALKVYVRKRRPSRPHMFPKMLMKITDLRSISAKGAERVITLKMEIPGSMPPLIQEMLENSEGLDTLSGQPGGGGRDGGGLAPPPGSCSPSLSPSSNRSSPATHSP
Sequence of Myc proto-oncogene protein (Homo sapiens) (P01106 whole entry, looked up): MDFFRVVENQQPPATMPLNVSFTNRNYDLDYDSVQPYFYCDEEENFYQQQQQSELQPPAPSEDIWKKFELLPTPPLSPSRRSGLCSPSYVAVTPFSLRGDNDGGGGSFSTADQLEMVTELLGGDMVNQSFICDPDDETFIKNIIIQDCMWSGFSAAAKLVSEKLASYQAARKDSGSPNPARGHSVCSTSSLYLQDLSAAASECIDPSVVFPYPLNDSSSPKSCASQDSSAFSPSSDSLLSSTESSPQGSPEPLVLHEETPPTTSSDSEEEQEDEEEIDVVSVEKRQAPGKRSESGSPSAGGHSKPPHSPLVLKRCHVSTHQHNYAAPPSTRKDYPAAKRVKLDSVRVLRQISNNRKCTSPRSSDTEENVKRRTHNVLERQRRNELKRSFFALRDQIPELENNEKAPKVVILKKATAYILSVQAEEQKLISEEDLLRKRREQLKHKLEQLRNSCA
Sequence of human Peroxisome Proliferator-activated Receptor delta (PPARd), PPARD (gene 5467) (Q03181 whole entry, looked up, the tested form may be a part): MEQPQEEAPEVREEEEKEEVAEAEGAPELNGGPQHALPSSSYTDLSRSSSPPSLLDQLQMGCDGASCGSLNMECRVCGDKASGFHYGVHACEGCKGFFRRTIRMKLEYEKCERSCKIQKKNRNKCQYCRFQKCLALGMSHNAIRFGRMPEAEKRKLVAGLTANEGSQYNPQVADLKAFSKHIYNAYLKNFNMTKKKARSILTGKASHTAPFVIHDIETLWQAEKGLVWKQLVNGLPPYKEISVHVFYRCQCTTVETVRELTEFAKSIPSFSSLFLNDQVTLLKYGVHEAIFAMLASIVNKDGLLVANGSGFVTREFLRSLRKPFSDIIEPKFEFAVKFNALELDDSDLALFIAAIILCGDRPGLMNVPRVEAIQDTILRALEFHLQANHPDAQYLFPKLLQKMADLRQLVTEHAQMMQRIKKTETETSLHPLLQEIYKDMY
Sequence of human RAR-related Orphan Receptor beta (RORb), RORB (gene 6096) (Q92753 whole entry, looked up, the tested form may be a part): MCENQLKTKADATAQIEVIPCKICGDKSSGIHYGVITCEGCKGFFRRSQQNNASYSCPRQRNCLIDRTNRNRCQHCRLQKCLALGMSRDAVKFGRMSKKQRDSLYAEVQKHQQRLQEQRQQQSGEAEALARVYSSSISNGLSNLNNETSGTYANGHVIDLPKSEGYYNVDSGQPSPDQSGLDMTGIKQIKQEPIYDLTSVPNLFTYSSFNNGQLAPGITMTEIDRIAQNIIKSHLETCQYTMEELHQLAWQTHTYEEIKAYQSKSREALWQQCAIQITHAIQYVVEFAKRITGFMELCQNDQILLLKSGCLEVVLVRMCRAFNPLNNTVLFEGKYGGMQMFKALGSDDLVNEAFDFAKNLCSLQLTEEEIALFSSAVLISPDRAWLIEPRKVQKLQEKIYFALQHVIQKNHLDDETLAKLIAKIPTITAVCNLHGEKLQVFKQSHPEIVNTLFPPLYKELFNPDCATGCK

Usually AC50 stands for the concentration giving half of the maximal activity seen. For the molecule `Cc1nc(-c2ccccn2)ncc1C(=O)Nn1cc(C)c2cc(F)ccc21`, the molecule was classed as inactive in [1], in assay [2], in assay [3], in assay [4], in assay [5] and in assay [7]. The outcome in assay [8], in assay [9], in assay [10], in assay [11] and in assay [12] was inactive. Besides, the concentration at half-maximal activity (AC50) in [6] is 20 µM (active); in assay [13], 7.87 µM (active); in assay [14], 0.775 µM (active).
With `CCCCOC(=O)c1ccccc1`, the outcome in assay [1], in assay [2], in assay [3], in assay [4], in [15] and in [5] was inactive. The outcome in [6], in assay [7], in assay [8], in assay [9], in assay [10] and in [12] was inactive. Moreover, the result in assay [13], in [14] and in [16] was inactive.
Regarding `FC(F)=C(F)C(F)(F)C(F)(F)C(F)(F)C(F)(F)C(F)(F)C(F)(F)F`, the outcome in [1], in assay [2], in [3], in assay [15], in assay [5] and in assay [6] was inactive. The outcome in assay [7], in [8], in assay [17], in assay [9], in assay [10] and in assay [11] was inactive. Also, the outcome in [18], in assay [12], in assay [13], in assay [14], in [19] and in assay [16] was inactive. The AC50 in [3] is 86.6 µM (active).
With `CCc1ccc(O)c(C(C)(C)C)c1`, the AC50 in assay [1] was 33.4 µM (active); in assay [3], 27.7 µM (active); in [5], 32.2 µM (active); in assay [6], 39.3 µM (active); in [7] it was 34.6 µM (active); in assay [8], 39 µM (active). Further, the AC50 in assay [10] was 31.5 µM (active); in [12], 34.8 µM (active); in assay [14] it was 17.4 µM (active); in [16] it was 39.9 µM (active). In addition, the molecule was classed as inactive in assay [2], in assay [4], in assay [15], in assay [17], in assay [13] and in assay [20].
Take `CCCCC(CC)C(=O)OCCOCCOCCOC(=O)C(CC)CCCC` (stereo not drawn): the molecule was classed as inactive in [1], in assay [2], in [3], in assay [4], in assay [15] and in assay [5]. The result in assay [6], in assay [7], in assay [8], in assay [9], in [10] and in assay [18] was inactive. For the same molecule, the result in [12], in assay [13] and in [16] was inactive. Also, the AC50 in assay [14] is 27.5 µM (active).
Take `C[C@@H](Oc1ccc(CNC(=O)c2cccnc2Oc2ccc3c(c2)OCO3)c(F)c1)C(=O)O`: the outcome in assay [1], in assay [2], in [3], in assay [4], in assay [5] and in [7] was inactive. The outcome in assay [8], in [17], in [9], in assay [10], in assay [12] and in assay [14] was inactive. In addition, the result in assay [20] and in assay [16] was inactive. The AC50 in [13] is 24.3 µM (active).
Turning to `OC(CCl)CCl`, the call in assay [1], in [2], in assay [3], in [4], in assay [15] and in assay [5] was inactive. The outcome in [7], in [8], in [17], in [10] and in [12] was inactive.
As to `OCCOCCOCCO`, the outcome in [1], in assay [2], in assay [3], in [4], in [15] and in assay [5] was inactive. The outcome in assay [7], in [8], in [10], in [12], in assay [13] and in assay [16] was inactive.

For the origin of these results see PubChem BioAssay (EPA / NIEHS).
